In PubChem BioAssay AID1159580 (chemical genetic matrix, 2015):
In all, about 5,500 compounds went through this assay and about 2,000 (36%) were called active. Not shown: some 18% with an inconclusive outcome. Rule as the data show it: active = normalized growth mostly below about 0.91 (no sharp cut-off); inconclusive = no clear call, values can overlap the other calls; inactive = mostly above about 0.92. This is one part of the list.

Assay: chemical genetic growth profiling, strain panel (AID 1159580);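 also: tested at 20 µM; growth read once vehicle control cultures reached saturation at 30 °C; 1 = growth at the plate median or of vehicle wells; lower values mean less growth of the strain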
Conditions: growth OD

Measured: normalized growth

CCCSc1ccc2nc(NC(=O)OC)[nH]c2c1
active: S. cerevisiae deletion strains, locus YKR001C, strain vps1, hits give low values 0.882 | S. cerevisiae deletion strains, locus YLR268W, strain sec22, hits give low values 0.847 | S. cerevisiae deletion strains, locus YML124C, strain tub3, hits give low values 0.202 | S. cerevisiae deletion strains, locus YNL153C, strain GIM3, hits give low values 0.0651 | S. cerevisiae deletion strains, locus YPL241C, strain CIN2, hits give low values 0.0807 | S. cerevisiae deletion strains, locus YPR163C, strain tif3, hits give low values 0.904
inactive: S. cerevisiae deletion strains, locus YJR075W, strain HOC1, hits give low values 0.97 | S. cerevisiae deletion strains, locus YKL009W, strain mrt4, hits give low values 0.938 | S. cerevisiae deletion strains, locus YKL068W, hits give low values 0.972 | S. cerevisiae deletion strains, locus YKL085W, strain MDH1 (second series), hits give low values 0.986 | S. cerevisiae deletion strains, locus YKL085W, strain MDH1, hits give low values 0.986 | S. cerevisiae deletion strains, locus YKL160W, strain elf1, hits give low values 1.01 | S. cerevisiae deletion strains, locus YKL190W, strain CNB1, hits give low values 0.988 | S. cerevisiae deletion strains, locus YKR026C, strain gcn3, hits give low values 1.01 | S. cerevisiae deletion strains, locus YKR091W, strain srl3, hits give low values 1.01 | S. cerevisiae deletion strains, locus YLL001W, strain dnm1, hits give low values 0.999 | S. cerevisiae deletion strains, locus YLL026W, hits give low values 1.01 | S. cerevisiae deletion strains, locus YLL041C, strain sdh2, hits give low values 1 | S. cerevisiae deletion strains, locus YLR027C, strain aat2, hits give low values 1 | S. cerevisiae deletion strains, locus YLR039C, strain RIC1, hits give low values 0.731 | S. cerevisiae deletion strains, locus YLR058C, strain SHM2, hits give low values 0.988 | S. cerevisiae deletion strains, locus YLR102C, strain apc9, hits give low values 0.973 | S. cerevisiae deletion strains, locus YLR113W, strain HOG1, hits give low values 0.979 | S. cerevisiae deletion strains, locus YLR221C, strain rsa3, hits give low values 1.01 | S. cerevisiae deletion strains, locus YLR258W, strain gsy2, hits give low values 1.01 | S. cerevisiae deletion strains, locus YLR262C, strain YPT6 (second series), hits give low values 0.874 | S. cerevisiae deletion strains, locus YLR262C, strain YPT6, hits give low values 0.732 | S. cerevisiae deletion strains, locus YLR320W, strain mms22, hits give low values 1.01 | S. cerevisiae deletion strains, locus YLR330W, strain CHS5, hits give low values 0.982 | S. cerevisiae deletion strains, locus YLR342W, strain FKS1 (second series), hits give low values 1.01 | S. cerevisiae deletion strains, locus YLR342W, strain FKS1, hits give low values 1.02 | S. cerevisiae deletion strains, locus YLR357W, strain rsc2, hits give low values 0.975 | S. cerevisiae deletion strains, locus YLR370C, strain arc18, hits give low values 1 | S. cerevisiae deletion strains, locus YLR371W, strain rom2, hits give low values 0.967 | S. cerevisiae deletion strains, locus YLR384C, strain iki3, hits give low values 0.997 | S. cerevisiae deletion strains, locus YLR418C, strain cdc73, hits give low values 0.886 | S. cerevisiae deletion strains, locus YML016C, strain PPZ1, hits give low values 0.993 | S. cerevisiae deletion strains, locus YML032C, strain rad52, hits give low values 0.947 | S. cerevisiae deletion strains, locus YML120C, strain ndi1, hits give low values 1 | S. cerevisiae deletion strains, locus YMR058W, strain fet3, hits give low values 1.01 | S. cerevisiae deletion strains, locus YMR078C, strain ctf18, hits give low values 0.964 | S. cerevisiae deletion strains, locus YMR125W, strain sto1, hits give low values 1.02 | S. cerevisiae deletion strains, locus YMR129W, hits give low values 1.01 | S. cerevisiae deletion strains, locus YMR205C, strain PFK2, hits give low values 1.03 | S. cerevisiae deletion strains, locus YMR223W, strain ubp8, hits give low values 0.997 | S. cerevisiae deletion strains, locus YMR231W, strain pep5, hits give low values 1.03 | S. cerevisiae deletion strains, locus YMR263W, strain SAP30, hits give low values 0.941 | S. cerevisiae deletion strains, locus YMR307W, strain GAS1, hits give low values 1.19 | S. cerevisiae deletion strains, locus YNL067W, strain RPL9B, hits give low values 0.942 | S. cerevisiae deletion strains, locus YNL071W, strain lat1, hits give low values 1.02 | S. cerevisiae deletion strains, locus YNL128W, strain TEP1, hits give low values 0.989 | S. cerevisiae deletion strains, locus YNL183C, strain NPR1, hits give low values 0.896 | S. cerevisiae deletion strains, locus YNL209W, strain ssb2, hits give low values 1 | S. cerevisiae deletion strains, locus YNL233W, strain BNI4, hits give low values 0.965 | S. cerevisiae deletion strains, locus YNL248C, strain rpa49, hits give low values 1 | S. cerevisiae deletion strains, locus YNL250W, strain rad50, hits give low values 0.999 | S. cerevisiae deletion strains, locus YNL271C, strain bni1, hits give low values 0.973 | S. cerevisiae deletion strains, locus YNL298W, strain CLA4, hits give low values 0.947 | S. cerevisiae deletion strains, locus YNL307C, strain MCK1, hits give low values 0.948 | S. cerevisiae deletion strains, locus YNL322C, strain KRE1 (second series), hits give low values 1.01 | S. cerevisiae deletion strains, locus YNL322C, strain KRE1, hits give low values 0.996 | S. cerevisiae deletion strains, locus YNR049C, strain mso1, hits give low values 1.01 | S. cerevisiae deletion strains, locus YNR052C, strain pop2, hits give low values 0.958 | S. cerevisiae deletion strains, locus YOL006C, strain TOP1, hits give low values 0.729 | S. cerevisiae deletion strains, locus YOL012C, strain htz1 0.603 | S. cerevisiae deletion strains, locus YOL147C, strain pex11, hits give low values 0.967 | S. cerevisiae deletion strains, locus YOR001W, strain rrp6, hits give low values 1.01 | S. cerevisiae deletion strains, locus YOR061W, strain CKA2, hits give low values 0.996 | S. cerevisiae deletion strains, locus YOR069W, strain VPS5, hits give low values 0.99 | S. cerevisiae deletion strains, locus YOR070C, strain gyp1, hits give low values 1.01 | S. cerevisiae deletion strains, locus YOR080W, strain dia2, hits give low values 1.02 | S. cerevisiae deletion strains, locus YOR083W, strain WHI5, hits give low values 1.01 | S. cerevisiae deletion strains, locus YOR106W, strain vam3, hits give low values 0.997 | S. cerevisiae deletion strains, locus YOR136W, strain idh2, hits give low values 0.996 | S. cerevisiae deletion strains, locus YOR144C, strain elg1, hits give low values 0.965 | S. cerevisiae deletion strains, locus YOR184W, strain ser1, hits give low values 0.893 | S. cerevisiae deletion strains, locus YOR231W, strain MKK1, hits give low values 0.941 | S. cerevisiae deletion strains, locus YOR265W, strain rbl2, hits give low values 1.02 | S. cerevisiae deletion strains, locus YOR270C, strain vph1, hits give low values 0.963 | S. cerevisiae deletion strains, locus YOR290C, strain snf2, hits give low values 0.98 | S. cerevisiae deletion strains, locus YOR316C, strain cot1, hits give low values 0.959 | S. cerevisiae deletion strains, locus YPL051W, strain arl3, hits give low values 0.998 | S. cerevisiae deletion strains, locus YPL055C, strain LGE1, hits give low values 0.945 | S. cerevisiae deletion strains, locus YPL078C, strain atp4, hits give low values 1.01 | S. cerevisiae deletion strains, locus YPL106C, strain sse1, hits give low values 1.04 | S. cerevisiae deletion strains, locus YPL240C, strain hsp82, hits give low values 1 | S. cerevisiae deletion strains, locus YPL256C, strain CLN2, hits give low values 0.933 | S. cerevisiae deletion strains, locus YPR119W, strain clb2, hits give low values 0.963 | S. cerevisiae deletion strains, locus YPR141C, strain kar3, hits give low values 0.992 | S. cerevisiae deletion strains, locus YPR167C, strain met16, hits give low values 0.954 | S. cerevisiae deletion strains, strain wtn01, hits give low values 0.916 | S. cerevisiae strains, strain wild type, hits give low values 1
